Measurements taken from PubChem BioAssay (NCI).
Where “and” joins values, the source holds several entries; their conditions need not be identical. Equal values may be shown once. The panel holds about 79,000 compounds, 15% with a hit somewhere; the sample as a whole holds those more often. A number with no mark means an inactive call. Calls of active or inactive are those of the source. No stated cut-off is given here; in the data, active means growth inhibition above about 70%; inactive means the rest.

Tests used:
[1] = NCI Yeast Anticancer Drug Screen. Data for the rad50 strain (AID 155);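 further: 0% = growth of vehicle-only cultures of the same strain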; conditions: S. cerevisiae rad50 strain growth inhibition, hits give high values; at 50.0 µM unless noted
Summary of the method: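 Inhibition values express reduced yeast growth in compound-treated cultures relative to vehicle-treated controls.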

[2] = NCI Yeast Anticancer Drug Screen. Data for the sgs1 mgt1 strain (AID 161);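 further: 0% = growth of cultures given vehicle only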; conditions: S. cerevisiae sgs1 mgt1 strain, hits give high values; at 50.0 µM unless noted
Summary of the method: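 Growth of a repair-deficient yeast mutant was monitored after compound treatment and expressed as inhibition relative to vehicle-treated cultures.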

[3] = NCI Yeast Anticancer Drug Screen. Data for the cln2 rad14 strain (AID 165);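 further: 0% = growth equal to vehicle treated cultures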; conditions: S. cerevisiae cln2 rad14 strain, hits give high values; at 50.0 µM unless noted
Summary of the method: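 Growth inhibition, relative to vehicle-treated controls, is the read-out. The test organism is a yeast strain with defined genetic alterations, cln2 rad14.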

[4] = NCI Yeast Anticancer Drug Screen. Data for the bub3 strain (AID 167); conditions: S. cerevisiae bub3 mutant strain, hits give high values; at 50.0 µM unless noted
Summary of the method: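 Steps: expose the mutant yeast strain to compound; grow alongside vehicle-treated cultures; measure growth; express inhibition against the vehicle cultures.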

[5] = NCI Yeast Anticancer Drug Screen. Data for the mlh1 rad18 strain (AID 175); conditions: S. cerevisiae mlh1 rad18 strain growth inhibition, hits give high values; at 50.0 µM unless noted
Summary of the method: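 Cells of a genetically altered yeast strain, deficient in DNA damage repair, were treated with compound. Their growth was then compared with that of vehicle-treated cultures to give inhibition.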

[6] = NCI Yeast Anticancer Drug Screen. Data for the mec2-1 strain (AID 157); conditions: S. cerevisiae mec2-1 strain, hits give high values; at 50.0 µM unless noted
Summary of the method: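 Growth inhibition is read against vehicle-treated controls after compound exposure of the mec2-1 yeast strain, which is defective in DNA damage repair or cell cycle control.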

| Structure (SMILES) | growth inhibition [1] | growth inhibition [2] | growth inhibition [3] | growth inhibition [4] | growth inhibition [5] | growth inhibition [6] |
| --- | --- | --- | --- | --- | --- | --- |
| COc1cc2cnc3c4cc(OC(C)C)c(OC)cc4ccc3c2cc1OC | -10% | -20.1% | 5.75% | -5.3% | -29.4% | – |
| CCN(CC)CCC(=O)c1ccc(Cl)cc1 | 19.6% | 14.1% | 10.3% | 1.05% | 17.4% | – |
| CCOC(=O)C(=O)Nc1cc(C)no1 | 4.95% | -6.6% | -25.6% | -25.1% | -2% | – |
| C=C[C@]1(C)C=C2CC[C@@H]3[C@](C)(CCC[C@@]3(C)C(=O)O)[C@H]2CC1 | 14.5% | 13.8% | -9.05% | -1.9% | 29.8% | – |
| O=CC(CO)C(C=O)n1ncc2ccccc21 (stereo unspecified) | 30.2% | 28.3% | 9.55% | 13.3% | 30.8% | – |
| O=C(O)c1cccc2c(=O)c3ccccc3oc12 | -13.9% | -16.9% | 8.25% | -32.4% | 0.85% | – |
| CCOC(=O)C1=C(c2ccccc2)OC(N)=C(C#N)C1c1ccccc1Cl (stereo unspecified) | 28.4% | 24.6% | -21.4% | 39.9% | 51.5% | – |
| CCCCCCSC(=O)NC(C)=O | -10.3% | 1.4% | -86% | -18.9% | 0% | – |
| COc1ccc(Nc2nc3ccccc3nc2-c2cccs2)cc1OC | -5.8% | 13.9% | 9.3% | -0.7% | -23.4% | – |
| Cc1ccc(C(=O)/C=C/c2cccc3ccccc23)cc1 | 16.1% | 21.5% | 4.25% | 9.95% | 3.95% | – |
| CCCCCCCCCC(=O)N=C(C(N)=O)C(N)=O | -13.2% | 38.5% | 3.75% | 1.7% | 21.8% | – |
| CC(=O)Nc1ccc(S(N)(=O)=O)cc1 | 16.6% and -34.8% | 16.1% and 21.3% | 12% and -4.55% | 1.75% and -3.65% | 13.6% and 37% | – |
| O=CNCC(=O)O | 15.6% | -15.5% | -0.7% | -2.55% | 7.9% | – |
| CCN(CC)c1ccc2cc(-c3csc(-c4ccc(N(C)C)cc4)n3)c(=O)oc2c1 | 26.5% | -5.25% | 16.9% | -13.1% | -20.3% | – |
| COc1ccc2c(c1)OC[C@@H]1c3cc(NS(=O)(=O)c4ccccc4)cc(OCc4ccccc4)c3O[C@H]21 | -16.4% | -13.5% | -17.3% | 1.4% | -6.55% | – |
| COC(=O)[C@H](Cc1c[nH]c2ccccc12)NC(=O)OCC1OC(n2cc(C)c(=O)[nH]c2=O)CC1N=[N+]=[N-] (stereo partly specified) | -0.35% | -3.5% | 9.3% | -13.6% | -79.5% | – |
| CCOC(=O)c1cccc(N)c1C(=O)OCCN(CC)CC | 1.65% | -3.75% | -25.2% | 19.4% | 3.55% | – |

| Structure (SMILES) | growth inhibition [1] | growth inhibition [2] | growth inhibition [3] | growth inhibition [4] | growth inhibition [5] | growth inhibition [6] |
| --- | --- | --- | --- | --- | --- | --- |
| CC(=O)OC1c2ccccc2CCCCCCC12OCCO2 (stereo unspecified) | -25.1% | -53.2% | 1.8% | -36.3% | -7.25% | – |
| CC(=O)C[N+](C)(C)C | -12.9% | -14.8% | -7.45% | -20.8% | 12.7% | – |
| O=C1c2ccccc2S(=O)(=O)c2c1cccc2[N+](=O)[O-] | 14.1% | – | 5.3% | -4.7% | 15.7% | – |
| O=C1NC(=O)C(Cc2ccccc2)(c2cccnc2)N1 (stereo unspecified) | -28.6% | -5.65% | -36.1% | -0.65% | -22.2% | – |
| COc1cc(OC)c(NC(=O)C2=C(C)NC(C)=C(C(=O)Nc3cc(Cl)c(OC)cc3OC)C2c2cccc([N+](=O)[O-])c2)cc1Cl | 9.25% | 22.9% | 36.1% | 14.4% | 3.7% | – |
| N#CCC(=O)OCCCc1ccccc1 | 15.8% | -1.5% | -32.5% | 2.65% | 0.45% | – |
| O=[N+]([O-])c1cccc(SSc2cccc([N+](=O)[O-])c2)c1 | 0.45% and -34.8% | -1.8% and -61.9% | -2.95% and -12.7% | -3.1% and -35.6% | -1.3% and -65.8% | – |
| CC(=O)OCC(O)CS(=O)c1ccc(C)cc1 (stereo unspecified) | -6.25% | 0.4% | -30.6% | -16.1% | 4.2% | – |
| Cc1ccc(Cl)c(NC(=O)Nc2ccccc2Cl)c1 | – | -7.2% | -15.2% | -2.5% | 20.4% | 3.65% |
| CCN(CC)CCCC(C)NCC1C(O)CCC2CN3CCc4c([nH]c5ccccc45)C3CC21 (stereo unspecified) | – | 25.2% | 23.6% | 18.6% | 25.1% | – |
| O=C1NC(=S)N/C1=C\c1ccc(Cl)cc1 | – | 15% | -5.9% | -9.3% | -39.7% | -4.8% |
| COc1ccc(N=C=Nc2ccc(OC)cc2)cc1 | – | 4.15% | 9.6% | -10.2% | -13.6% | -15% |
| O=C(c1ccc(-c2ccccc2)cc1)C(O)c1ccc(-c2ccccc2)cc1 (stereo unspecified) | – | 2.65% | -5.35% | 1.2% | 4.65% | 0.4% |
| COc1ccc(Cl)c2c(=O)c3ccccc3[nH]c12 | – | 2.5% | – | -12.3% | 12.8% | 7.65% |
| CC(C)NC(=O)OCc1c(COC(=O)NC(C)C)c(-c2ccccc2)n(C)c1-c1ccccc1 | – | 6.05% | -5.7% | 1.85% | 32.8% | 2.05% |
| C[Si](C)(C)OC1CC(=O)OC1n1cc(F)c(=O)[nH]c1=O (stereo unspecified) | – | 75.8% (active) | -1.15% | 21.8% | – | 81.6% (active) |
